Here are results for 40 molecules from PubChem BioAssay (EPA / NIEHS).

Calls of active or inactive are those of the source. The calls were made as follows: active = hit-call score of the fitted dose curve at least 0.9, where 1 is the maximum; inactive = score below 0.9.

X-box-binding protein 1 (Homo sapiens), sequence (P17861 whole entry, looked up): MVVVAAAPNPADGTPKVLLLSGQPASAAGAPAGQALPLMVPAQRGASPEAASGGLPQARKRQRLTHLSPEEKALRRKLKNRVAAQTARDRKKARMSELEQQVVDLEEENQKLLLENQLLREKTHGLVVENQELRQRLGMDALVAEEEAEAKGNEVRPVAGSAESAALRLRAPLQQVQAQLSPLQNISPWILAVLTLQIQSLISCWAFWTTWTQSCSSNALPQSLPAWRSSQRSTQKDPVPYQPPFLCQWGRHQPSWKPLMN

The assay addresses X-box-binding protein 1 (Homo sapiens) (UniProt P17861). In words: ATG_Xbp1_CIS: Attagene CIS-FACTORIAL HepG2 Assay for human X-box Binding Protein 1 (XBP1) (AID 2282972). As to conditions: HepG2 XBP1 cis-element reporter, Attagene multiplex; actives raise or lower the signal. The method, then:
ATG_CIS is a cell-based, multiplexed-readout assay that uses HepG2, a human liver cell line, with measurements taken at 24 hours after chemical dosing in a 24-well plate.ATG_Xbp1_CIS is one of 52 assay component(s) measured or calculated from the ATG_CIS assay. It is designed to make measurements of mRNA induction, a form of inducible reporter, as detected with fluorescence intensity signals by Reverse transcription polymerase chain reaction (RT-PCR) and Capillary electrophoresis technology.Data from the assay component ATG_Xbp1_CIS was analyzed into 1 assay endpoint. This assay endpoint, ATG_Xbp1_CIS, was analyzed with bidirectional fitting relative to DMSO as the negative control and baseline of activity. Using a type of inducible reporter, measures of mRNA for gain or loss-of-signal activity can be used to understand the reporter gene at the transcription factor-level as they relate to the gene XBP1. Furthermore, this assay endpoint can be referred to as a primary readout, because this assay has produced multiple assay endpoints where this one serves a reporter gene function. To generalize the intended target to other relatable targets, this assay endpoint is annotated to the dna binding intended target family, where the subfamily is basic leucine zipper.
Human liver HepG2 cells are transiently transfected with multiple reporter transcription units (MRTUs) in 6-well plates using FuGene 6 reagent (Roche; 3 ml FuGene/1 mg DNA). The MRTU constructs are regulated by a cis-regulating element (promoter). […] A major difference between the CIS and TRANS system is that in CIS activities of endogenous TFs are measured, whereas the TRANS assay evaluates changes in activities of exogenous, chimeric NR-Gal4 proteins. […] At the end of 24 hour incubation, total RNA was isolated using TriZol reagent (Invitrogen). The isolated RNA is then reverse-transcribed using oligo(dT) primer and Mo-MLV reverse transcriptase (Invitrogen) with DNAse I (Ambion) treatment for 30 min. The one-tenth of the produced cDNA was amplified by PCR using Taq DNA polymerase (Invitrogen) and two reporter sequence-specific primers. The PCR products were fluorescently labeled by primer extension with 6-arboxyfluorescein (6-FAM) 5'-labeled reporter sequence-specific primer (2 min at 95 C, 20 s at 68 C and 10 min at 72 C) and these products were digested with 5U of HpaI (New England Biolabs) for 2h at 37 C. The fragments were purified using Qiaquick PCR columns (Qiagen), analyzed on an ABI 3130xL genetic analyzer (Applied Biosystems) with peak positions identified by using a set of X-rhodamine (ROX)-labeled MapMarker1000 molecular weight standards (BioVentures). The raw capillary electrophoresis data was processed using Attagraph software (Attagene).
As for `CCOC(=O)CC(=O)OCC`, the result was inactive.
For `CC(=O)c1nccs1` the value was “inactive”; for `CC(C)n1c(/C=C/[C@@H](O)C[C@@H](O)CC(=O)O)c(-c2ccc(F)cc2)c2ccccc21`, “inactive”.
On to `CC/C=C\CCO`, for which the molecule was called inactive.
For `CNC(=C[N+](=O)[O-])NCCSCc1csc(CN(C)C)n1` the value was “inactive”; for `O=[N+]([O-])c1ccc2nc[nH]c2c1`, “inactive”.
As for `O=C(O)/C=C/C(=O)O`, the molecule was classed as inactive.
For `C=C1CC[C@H]2C[C@@H]1C2(C)C` the value was “inactive”.
For `c1cc[c]([Bi]([c]2ccccc2)[c]2ccccc2)cc1`, the molecule was called inactive.
For `C1=CCC=C1` the value was “inactive”.
For `COC(OC)C(C)c1ccccc1` (stereo not given) the value was “inactive”; for `Oc1ccc(Oc2ccccc2)cc1`, “inactive”; for `OCCN(CCO)c1cccc(Cl)c1`, “inactive”.
Then `O=C(c1ccccc1)c1ccccc1O`, with “inactive”; and `CCC(C)C1N=C(C)C(C)S1` (stereo not given), with “inactive”; and `OCCOCCOCCOCCOCCO`, with “inactive”.
`O=C1CCCCCCCCCCCCCC1`: the outcome was inactive.
As for `CCCC(=O)OC/C=C(\C)CCC=C(C)C`, the outcome was inactive.
For `CCCCOC(=O)COc1ccc(Cl)cc1Cl` the value was “inactive”; for `C[Si](C)(C)O[Si](C)(C)O[Si](C)(C)C`, “inactive”; for `O=C(OCc1ccccc1)c1ccccc1`, “inactive”.
For `CC(=O)CCc1ccccc1` the value was “inactive”.
`Brc1ccc(Oc2ccc(Br)cc2)cc1`: the call was inactive.
For `CCCCNC(N)=O` the value was “inactive”; for `CC[N+](CC)(CC(=O)Nc1c(C)cccc1C)Cc1ccccc1`, “inactive”; for `NC(=O)c1ccc(N)cc1`, “inactive”.
In the case of `CC(C)CC(=O)CC(C)C`, the molecule was classed as inactive.
For `NC(N)=Nc1nc(CSCCC(N)=NS(N)(=O)=O)cs1` the value was “inactive”; for `NC(=O)c1ccc([N+](=O)[O-])cc1Cl`, “inactive”; for `CCOC(=O)c1ccccc1`, “inactive”.
Regarding `CCCCCC[C@@H](O)C/C=C\CCCCCCCC(=O)O`, the call was inactive.
Consider `O=C1NC(=O)[C@@H]2CC=CC[C@H]12`, for which the call was inactive.
For `Cc1ccnc(N)c1` the value was “inactive”.
In the case of `O=C(C1CCCCC1)N1CC(=O)N2CCc3ccccc3C2C1` (stereo not given), the call was inactive.
Then `CCCCCC1CCCC(=O)O1` (stereo not given), with “inactive”; and `CC/C=C/CCO`, with “inactive”; and `CC/C=C\CCCCCO`, with “inactive”.
Then `CC(C)(C)NC(=O)[C@@H]1CN(Cc2cccnc2)CCN1C[C@@H](O)C[C@@H](Cc1ccccc1)C(=O)N[C@H]1c2ccccc2C[C@H]1O`, with “inactive”.
With `CN(C)Cc1cc(C(C)(C)C)c(O)c(C(C)(C)C)c1`, the call was inactive.
For `CC1=C(CC(=O)O)c2cc(F)ccc2/C1=C\c1ccc(S(C)=O)cc1` (stereo not given) the value was “inactive”.
